This note sets out measurements from PubChem BioAssay AID624297 (National Center for Advancing Translational Sciences (NCATS), 2012).

Structures are written as SMILES. Hit rate of the full screen: of about 340,000 compounds, about 6,200 (1.8%) were called active. A call without a number means that no potency is given here. About 10% were inconclusive and are not listed. Calls come from the whole dose curve; as a rule, active = well fitted activation curve with a large enough effect; inconclusive = small, poorly fitted or top-dose-only effect; inactive = no such curve, though single readings can be large or run the other way. The sample as a whole holds a higher share of actives than the screen did.
Potency is the fitted concentration of half-maximal effect.

The nature of this test: A quantitative high throughput screen for small molecules that induce DNA re-replication in SW480 colon adenocarcinoma cells. Note: nearly all actives have a fitted effect of over 55% in size. Conditions: Hoechst DNA content imaging, 48 h; series mostly up to 46.1 µM. The procedure, abridged:
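DNA re-replication was detected as more nuclei of elevated Hoechst intensity after 48 hr exposure to compound (23 nL pinned per well of 250 cells).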
As for `O=C(O)C(c1cccs1)C1(O)CCCCC1` (configuration not stated), the Potency entry is “inactive”.

As to `O=C(N[C@H]1C/C=C\C(c2cccc(F)c2)N(Cc2ccccc2)C(=O)C1)OCC1c2ccccc2-c2ccccc21` (some centres not stated), the Potency result was “inactive”.

As to `O=C(CNC(=O)c1cccnc1)N/N=C/c1cccnc1`, the Potency result was “inactive”.

`COc1ccc(/C=C/C(=O)Nc2ccc(C)cc2)cc1S(=O)(=O)N1CCOCC1`: the Potency result was “inactive”.

`COc1ccc(NC(=S)NC2CCS(=O)(=O)C2)cc1` (configuration not stated): the Potency entry was “inactive”.

In the case of `O=C(CC1SCCNC1=O)Nc1ccc(Cl)c(Cl)c1` (configuration not stated), the Potency entry is “inactive”.

Regarding `O=C1C2C3C=CC(C3)C2C(=O)N1c1ncc([N+](=O)[O-])s1` (configuration not stated), the Potency result was “inactive”.

Take `O=C(Nc1cccc(Cl)c1N1CCOCC1)c1cccnc1`: the Potency entry is “inactive”.

Take `Cc1ccc(S(=O)(=O)N2CCOCC2)cc1NC(=O)COC(=O)c1cnccn1`: the Potency result was “inactive”.

For the molecule `COc1ccccc1-c1cc(C(=O)NCCCn2ccnc2)no1`, the Potency entry is “inactive”.

On to `COc1ccc(C2=NOC(C(=O)NCc3ccco3)C2)cc1OC` (configuration not stated), for which the Potency is 13 µM (active).

`CCCCC[C@@H]1C=C(C(=O)O)[C@H](c2ccc(C#N)cc2)N1S(=O)(=O)c1ccc(C)cc1`: the Potency result is “inactive”.

On to `CCOC(=O)c1sc(NC(=O)CSc2nc(C)cc(C(F)(F)F)n2)c(C#N)c1C`, for which the Potency entry was “inactive”.

As for `Cc1ccc(C(=O)O)c(NC=O)c1OCc1ccccc1`, the Potency entry is “inactive”.

Take `C=CC(=O)Nc1ccc(Nc2ccnc(Nc3ccc(N4CCN(C)CC4)cc3)n2)cc1`: the Potency entry was “inactive”.

With `C/C(=N\NC(=O)c1ccoc1C)c1ccccc1O`, the Potency is 2.31 µM (active).

With `CC(=O)Nc1ccc(Nc2nc3c(S(=O)(=O)c4ccc(C)c(C)c4)nnn3c3ccccc23)cc1`, the Potency was 18.4 µM (active).

For the molecule `Cc1noc(C)c1NC(=O)Nc1ccc2c(c1)C(=O)N([C@H](C)CO)C[C@H](C)[C@@H](CN(C)S(=O)(=O)c1cn(C)cn1)O2`, the Potency entry was “inactive”.

For the molecule `COc1ccccc1-c1sc2ccccc2c1C#CC1(O)CCCCC1`, the Potency result was “inactive”.

In the case of `N#CCc1c[nH]c2ccc([N+](=O)[O-])cc12`, the Potency result was “inactive”.

With `Cc1ccc(O)c(-c2cc(C(=O)NCc3ccccc3)[nH]n2)c1`, the Potency result is “inactive”.

As for `CC(OC(=O)CNC(=O)c1ccc(Cl)c([N+](=O)[O-])c1)C(=O)NCc1ccco1` (configuration not stated), the Potency result is “inactive”.

On to `O=C(NOCc1ccccc1)c1cccc([N+](=O)[O-])c1`, for which the Potency result is “inactive”.

In the case of `O=C(NCC1(N2CCCCC2)CCCCC1)c1cccc(S(=O)(=O)Nc2ccccc2Cl)c1`, the Potency entry was “inactive”.

On to `CCOc1cccc(/C=N/NC(=S)NCCN2CCOCC2)c1O`, for which the Potency is 1.46 µM (active).

In the case of `COc1ccc(C2=Nn3c(nnc3-c3ccccc3OC)SC2)cc1OC1CCCC1`, the Potency is 2.31 µM (active).

With `CCOc1cccc(=O)c2c(C)n(CC3CCCO3)c(C)c12` (configuration not stated), the Potency result is “inactive”.
